Experiment [1] in a line: qHTS assay to identify small molecule antagonists of the vitamin D receptor (VDR) signaling pathway - cell viability counter screen (AID 743225). For viability change, negative = cytotoxic: % is set by controls: 0 for no effect and ±100 for the full control effect. Note: nearly all actives have a fitted effect of over 50% in size. Note: potency is the fitted concentration of half-maximal effect. In a few lines: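 VDR-bla HEK 293T cells, 4 h pre-incubation at 37C, then compound plus 1-alpha,25-dihydroxyvitamin D3 (3 nM final) for 16 h. After the beta-lactamase FRET read, CellTiter-Glo was added to the same wells; luminescence after 30 min at room temperature.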

Experiment [2] can be described thus: qHTS assay to identify small molecule agonists of the NFkB signaling pathway - cell viability counter screen (AID 1159515; calls by dose curve; note: nearly all actives have a fitted effect of over 55% in size; note: potency is the fitted concentration of half-maximal effect). In a few lines:
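NFkB-bla ME-180 cells, 2,000/well, were plated overnight at 37 C, 5% CO2, then exposed to compounds in DMSO for 5 hr. After the bla FRET read, CellTiter-Glo was added to the same wells; luminescence was read after 30 min at room temperature.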

The target of experiment [3] is Nuclear receptor ROR-gamma (Homo sapiens) (UniProt P51449). As to the kind of experiment: qHTS assay to identify small molecule antagonists of the retinoid-related orphan receptor gamma (ROR-gamma) signaling pathway (AID 1159521; note: nearly all actives have a fitted effect of over 50% in size; note: potency is the fitted concentration of half-maximal effect). In a few lines: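 Tet-on RORγ CHO cells carrying a ROR response element–luciferase reporter were pretreated with compounds for 2 h, then induced with 1 uM (final) doxycycline hyclate for 16 h at 37 C. Antagonism was read as decreased ONE-Glo luminescence.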

The nature of experiment [4]: qHTS assay to identify small molecule agonists of the AP-1 signaling pathway - cell viability counter screen (AID 1159525; calls by dose curve; note: nearly all actives have a fitted effect of over 55% in size). In a few lines:
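AP-1-bla ME-180 cells in Opti-MEM with 0.5% dialyzed FBS, compound exposure 5 h at 37 C in 15-point titration. Viability read in the same wells as ATP content by CellTiter-Glo luminescence, normalised to tetra-n-octylammonium bromide and DMSO controls.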

Experiment [5] is described as follows: qHTS assay to identify small molecule agonists of the RXR signaling pathway - cell viability counter screen (AID 1159529). For activity change, negative = cytotoxicity: series mostly up to about 77 µM; % is set by controls: 0 for no effect and ±100 for the full control effect. Note: nearly all actives have a fitted effect of over 50% in size. Note: potency is the fitted concentration of half-maximal effect. In short, it runs like this:
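RXR-alpha-UAS-bla HEK 293T cells in medium with 2% charcoal-stripped FBS were preincubated 5 hr, then exposed to compounds for 16 hr at 37 C. Viability was read as CellTiter-Glo luminescence after 30 min at room temperature.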

Experiment [6] in a line: qHTS assay to identify small molecule antagonists of the retinoid acid receptor (RAR) signaling pathway - cell viability counter screen (AID 1159551). Note: % is set by controls: 0 for no effect and ±100 for the full control effect; nearly all actives have a fitted effect of over 35% in size. In a few lines: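 C3RL4 cells were seeded overnight at 37 C, then treated with compounds plus 1 uM (final) retinol for 6 h at 37 C. Viability was read as ATP by CellTiter-Glo luminescence after 30 min at room temperature.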

Experiment [7] in a line: qHTS assay to identify small molecule agonists of the vitamin D receptor (VDR) signaling pathway - cell viability counter screen (AID 743224). For activity change, negative = cytotoxicity: series mostly up to about 63 µM; % is set by controls: 0 for no effect and ±100 for the full control effect. Note: nearly all actives have a fitted effect of over 50% in size. Note: potency is the fitted concentration of half-maximal effect. In a few lines: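 VDR-bla cells were preincubated 4 h at 37C/5% CO2, then exposed to compounds for 16 h. After the 2 h room-temperature bla FRET read, CellTiter-Glo was added to the same wells and luminescence read after 30 min.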

Experiment [8] can be described thus: qHTS assay to identify small molecule antagonists of the retinoid-related orphan receptor gamma (ROR-gamma) signaling pathway - cell viability counter screen (AID 1159520). In a few lines: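 Tet-on ROR gamma CHO cells were given compounds for 2 hr, then doxycycline hyclate at 1 uM final, and incubated 16 hr at 37 C. Viability was measured as ATP content by CellTiter-Glo luminescence.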

A short description of experiment [9]: qHTS assay to identify small molecule antagonists of the retinoic acid receptor (RAR) signaling pathway (AID 1159552; note: nearly all actives have a fitted effect of over 50% in size; note: potency is the fitted concentration of half-maximal effect). In short, it runs like this: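 RARE-luc C3RL4 cells; cpds + 1 uM (final) retinol, 6 hr, 37 C/5% CO2; luciferase reagent, 30 min RT, luminescence readout. Inhibitors of retinol-driven signal scored.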
Experiment [10] in a line: qHTS assay to identify small molecule agonists of the AP-1 signaling pathway (AID 1159526; calls by dose curve; note: potency is the fitted concentration of half-maximal effect).
A short description of experiment [11]: qHTS assay to identify small molecule agonists of the retinoic acid receptor (RAR) signaling pathway (AID 1159553). Note: potency is the fitted concentration of half-maximal effect. In short, it runs like this:
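C3RL4 cells carrying a RARE luciferase reporter were plated overnight at 37 C, then exposed to compounds in DMSO for 6 hr at 37 C and 5% CO2. Luminescence was read 30 min after luciferase reagent addition at room temperature.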

Experiment [12] has as its target Retinoic acid receptor RXR-alpha (Homo sapiens) (UniProt P19793). As to the kind of experiment: qHTS assay to identify small molecule agonists of the RXR signaling pathway (AID 1159527; calls by dose curve; note: nearly all actives have a fitted effect of over 35% in size; note: potency is the fitted concentration of half-maximal effect). In short, it runs like this:
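GeneBLAzer RXR-alpha-UAS-bla HEK 293T cells in medium with 2% charcoal-stripped FBS, pre-incubated 5 hr at 37 C, then exposed to compounds 16 hr. Beta-lactamase reporter read by FRET substrate, 2 hr room temperature, 460/530 nm emission.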

Experiment [13] can be described thus: qHTS assay to identify small molecule agonists of the endoplasmic reticulum stress response signaling pathway (AID 1159516; active = well fitted activation curve with a large enough effect in the signal ratio in the repeat runs, not every such curve was filed as active; the % refers to the signal ratio; note: % is set by controls: 0 for no effect and ±100 for the full control effect). In a few lines:
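CellSensor ESRE-bla HeLa cells, carrying a beta-lactamase reporter driven by the ER stress response element, were plated overnight and exposed to compounds for 5 hr at 37 C. Reporter activity was read as FRET substrate fluorescence after 2 hr at room temperature.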

Experiment [14] in a line: qHTS assay to identify small molecule agonists of the endoplasmic reticulum stress response signaling pathway - cell viability counter screen (AID 1159517; calls by dose curve). In short, it runs like this: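 ESRE-bla HeLa cells, 1,500 per well, seeded overnight then treated with compounds for 5 hr at 37 C. After the beta-lactamase read, viability in the same wells is measured by CellTiter-Glo luminescence after 30 min at room temperature.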

Several values for one entry are separate records, joined by “and”; a condition that tells them apart may be missing. Identical values can stand only once. Records with an inconclusive call do not appear. Values without a mark were called inactive. Activity calls are given as the source filed them. Unless noted, calls come from the whole dose curve; as a rule, active = well fitted curve in the direction sought with a large enough effect in the repeat runs; inconclusive = weak or mixed curves; inactive = no such curve, though single readings can be large; an effect the other way counts as inactive or inconclusive.

Chain of Retinoic acid receptor RXR-alpha (Homo sapiens) (P19793 whole entry, looked up): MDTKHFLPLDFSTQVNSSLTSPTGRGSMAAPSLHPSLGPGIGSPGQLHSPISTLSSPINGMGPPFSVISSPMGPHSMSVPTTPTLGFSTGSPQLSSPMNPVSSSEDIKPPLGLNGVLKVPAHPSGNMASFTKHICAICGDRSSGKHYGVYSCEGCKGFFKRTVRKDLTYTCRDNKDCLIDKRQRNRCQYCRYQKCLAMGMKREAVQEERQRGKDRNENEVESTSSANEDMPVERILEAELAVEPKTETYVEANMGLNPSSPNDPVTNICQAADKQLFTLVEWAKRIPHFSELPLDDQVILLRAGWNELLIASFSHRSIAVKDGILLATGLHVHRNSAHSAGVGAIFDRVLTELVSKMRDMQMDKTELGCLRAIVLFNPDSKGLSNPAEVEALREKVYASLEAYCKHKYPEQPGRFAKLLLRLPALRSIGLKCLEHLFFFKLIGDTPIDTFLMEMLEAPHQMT

Take `CCOC(=O)c1nc(C(Cl)(Cl)Cl)n(-c2ccc(Cl)cc2Cl)n1`: the Potency is 49 µM (active) in experiment [1], 21.7 µM (active) in [3] and 49 µM (active) in experiment [5]. Besides, the Potency result in experiment [2], in experiment [4] and in experiment [6] was “inactive” each time.
As to `CCCC(=O)OC[C@@H](OC(=O)CCC)[C@@H](OC(=O)CCC)[C@H](Cn1c2nc(=O)[nH]c(=O)c-2nc2cc(C)c(C)cc21)OC(=O)CCC`, the Potency result in experiment [7], in experiment [1], in [2], in experiment [8], in experiment [5] and in experiment [6] was “inactive” each time. Besides, in experiment [9], the Potency result was “inactive”.
`Cc1cc(C2CCCCC2)n(O)c(=O)c1`: the Potency in [7] was 18.8 µM (active); in experiment [2], 5.35 µM (active); in experiment [3], 23.7 µM (active). In addition, the Potency entry in [4], in experiment [5], in [6] and in experiment [9] was “inactive” each time.
Turning to `O=CC=C(c1ccccc1)c1ccccc1`, the Potency entry in experiment [2], in experiment [4], in experiment [5] and in experiment [9] was “inactive” in each case. Moreover, the Potency in [3] was 61.6 µM (active).
As for `O=C(Oc1cccc2cccnc12)c1ccccc1`, the Potency in experiment [7] was 3.76 µM (active); in experiment [2] it was 2.39 µM (active); in [5], 8.49 µM (active). The Potency entry in [1], in [8], in experiment [4] and in experiment [6] was “inactive” each time.
On to `CCC1=C[C@@H]2CN(C1)Cc1c([nH]c3ccccc13)[C@@](C(=O)OC)(c1cc3c(cc1OC)N(C)[C@H]1[C@@](O)(C(=O)OC)[C@H](OC(C)=O)[C@]4(CC)C=CCN5CC[C@]31[C@@H]54)C2`, for which the Potency result in experiment [7], in [1], in experiment [2], in experiment [8] and in experiment [6] was “inactive” in each case. Further, the Potency in [10] was 0.107 µM (active).
Regarding `O=C1CCCCCN1SSN1CCCCCC1=O`, the Potency entry in [2], in experiment [5] and in experiment [6] was “inactive” each time. Moreover, the Potency in experiment [3] and in experiment [9] was 24.3 µM (active) in each case.
For `O=Cc1cc(O)ccc1Br`, the Potency entry in experiment [7], in experiment [1], in [2], in [3], in experiment [4] and in experiment [10] was “inactive” each time. The Potency entry in experiment [5], in experiment [6] and in experiment [9] was “inactive” in each case.
`CN(C)CCCOC1(Cc2ccccc2)CCCCCC1`: the Potency entry in experiment [2], in [8], in experiment [4], in experiment [6], in experiment [9] and in experiment [11] was “inactive” throughout.
As to `CCCN(CCC)C(=O)C(CCC(=O)OCCCN1CCN(CCOC(=O)Cc2c(C)n(C(=O)c3ccc(Cl)cc3)c3ccc(OC)cc23)CC1)NC(=O)c1ccccc1` (centres undefined), the Potency in experiment [1] was 26.8 µM (active); in experiment [2], 21.3 µM (active). Moreover, the Potency result in experiment [8], in [4], in experiment [6] and in [11] was “inactive” each time.
On to `CCc1cc(Cc2cc(CC)c(N)c(CC)c2)cc(CC)c1N`, for which the Potency was 49 µM (active) in [2], 48.6 µM (active) in experiment [3] and 38.9 µM (active) in [5]. For the same compound, the Potency result in [6] and in experiment [9] was “inactive” throughout.
Regarding `O=C(Nc1ccc(Oc2ccc(Cl)cc2)c(Cl)c1)c1cc(I)cc(I)c1O`, the Potency was 18.8 µM (active) in experiment [7] and 23.7 µM (active) in experiment [3]. Moreover, the Potency result in experiment [2], in [4], in experiment [6] and in experiment [11] was “inactive” throughout.
Turning to `O=C(OC[C@H]1O[C@@H](OC(=O)c2cc(O)c(O)c(OC(=O)c3cc(O)c(O)c(O)c3)c2)[C@H](OC(=O)c2cc(O)c(O)c(OC(=O)c3cc(O)c(O)c(O)c3)c2)[C@@H](OC(=O)c2cc(O)c(O)c(OC(=O)c3cc(O)c(O)c(O)c3)c2)[C@@H]1OC(=O)c1cc(O)c(O)c(OC(=O)c2cc(O)c(O)c(O)c2)c1)c1cc(O)c(O)c(OC(=O)c2cc(O)c(O)c(O)c2)c1`, the Potency result in [2] and in experiment [11] was “inactive” throughout. Besides, the activity, negative = cytotoxicity in experiment [8] is -4.77% [at 19 µM]. For the same compound, the viability change, negative = cytotoxic in experiment [4] is 1.96% [at 15.8 µM]. Moreover, the activity change, negative = cytotoxicity in experiment [5] is 11.4% [at 15.8 µM]; in [6] it was -3.41% [at 19 µM]. Further, the activity, negative = inhibition in experiment [9] is 22.4% [at 19 µM].
In the case of `Oc1ccc2c(c1)-c1ccccc1C2`, the Potency entry in [7], in experiment [2], in experiment [3], in experiment [4], in experiment [10] and in experiment [5] was “inactive” each time. In addition, the Potency result in experiment [6] and in [9] was “inactive” in each case.
`CCCCCCCCCCCCCCCC(=O)OC[C@H](O)[C@H]1OC(=O)C(O)=C1O`: the figures for the Potency in [7] and in [5] were 34.7 µM (active) and 38.9 µM (active), respectively. Also, the Potency entry in experiment [1], in experiment [2], in experiment [8] and in experiment [6] was “inactive” each time.
As to `C/C(=C(/OCCOc1ccc(Cl)cc1)c1ccc(Cl)cc1Cl)n1ccnc1`, the Potency entry in experiment [1], in [2], in experiment [8], in experiment [4], in experiment [12] and in experiment [5] was “inactive” each time. Further, the Potency entry in experiment [6] and in experiment [9] was “inactive” throughout.
In the case of `CC(C)=CCOc1ccc(/C=C/C(=O)c2ccc(OCC=C(C)C)cc2OCC(=O)O)cc1`, the Potency entry in experiment [7], in experiment [2], in experiment [8], in experiment [4], in experiment [6] and in experiment [9] was “inactive” each time. The Potency result in experiment [11] was “inactive”.
With `CC1(C)CCC(C)(C)c2cc(C(=O)Nc3ccc(C(=O)O)cc3)ccc21`, the Potency result in experiment [2], in experiment [4], in [10], in experiment [5] and in experiment [6] was “inactive” each time. For the same compound, the Potency in experiment [3] was 61.1 µM (active); in [12], 4.36 µM (active).
As for `Clc1ccc2n[nH]nc2c1`, the Potency result in experiment [7], in experiment [1], in experiment [2], in [8], in [4] and in experiment [5] was “inactive” in each case. The Potency entry in [6] was “inactive”.
As to `C1CCCC1`, the Potency result in [7], in experiment [1], in [14], in experiment [8], in experiment [3] and in [4] was “inactive” in each case. The Potency result in experiment [10], in experiment [12], in experiment [5], in [6], in experiment [9] and in experiment [11] was “inactive” in each case. The result in experiment [13] was inactive.
Regarding `CCCCCCOC(=O)c1ccc(O)cc1`, the result in experiment [13] was inactive. In addition, the Potency entry in experiment [8], in [3], in experiment [12], in experiment [6] and in experiment [9] was “inactive” each time. Moreover, the Potency in experiment [11] is 4.33 µM (active) and 1.93 µM (active).
For the compound `O=C1c2ccccc2Cc2ccccc21`, the Potency result in experiment [7], in [1], in experiment [14], in [8], in [3] and in experiment [4] was “inactive” in each case. Moreover, the Potency result in experiment [10], in experiment [12], in experiment [5], in experiment [6] and in [9] was “inactive” throughout. Also, the compound was classed as inactive in experiment [13].
With `COc1cccc(N)c1`, the call in experiment [13] was inactive. Besides, the Potency result in [14], in [8], in experiment [3], in experiment [4], in [10] and in experiment [12] was “inactive” each time. The Potency result in experiment [5], in experiment [6] and in [9] was “inactive” in each case.
Take `CCC(N)(CO)CO`: the Potency entry in experiment [7], in [1], in experiment [14], in experiment [8], in experiment [3] and in experiment [10] was “inactive” in each case. In addition, the Potency result in experiment [12], in experiment [5], in experiment [6], in [9] and in experiment [11] was “inactive” in each case. In addition, the compound was called inactive in [13].

The record behind these values is PubChem BioAssay (Tox21).
